Potency and activity, negative = cell killing data for 25 molecules are collected here from PubChem BioAssay (NCATS).

The structures appear in SMILES notation. “And” between values parts separate entries of the source, which are not always exact repeats. Equal entries are not always repeated. Records with an inconclusive call do not appear. Values without a mark were called inactive. The source made the active and inactive calls. Calls follow the shape of the dose curve; as a rule, active = well fitted curve in the direction sought with a large enough effect; inconclusive = small, poorly fitted or top-dose-only effect, or another doubt; inactive = no such curve, though single readings can be large; an effect the other way counts as inactive or inconclusive.

Assay [1] deals with Hek293T. Briefly: Primary qHTS to identify gynecologic anti-cancer compounds using libraries of approved drugs and bioactive compounds (AID 1345084). Also: nearly all actives have a fitted effect of over 55% in size. The following applies: Gynecologic cancer cell panel viability, ATPlite luminescence, 48 h, control line for the selectivity index; series mostly up to 57.5 µM. In a few lines: (§1)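 Five-point cytotoxicity, 48 h drug exposure at 37 C, 5% CO2, on cells seeded 16 h beforehand. ATP content read by ATPlite luminescence.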
Background: Quantitative high-throughput screening tests each substance at several concentrations.

The subject of assay [2] is JEG-3. The assay is described as above. The following applies: Gynecologic cancer cell panel viability, ATPlite luminescence, 48 h; series mostly up to 57.5 µM. The method, boiled down: as §1
Assay [3] relates to PA-1. The assay is described as above. The following applies: Gynecologic cancer cell panel viability, ATPlite luminescence, 48 h; series mostly up to 57.5 µM. In a few lines: as §1
The subject of assay [4] is SKOV3. The description is as above. The following applies: Gynecologic cancer cell panel viability, ATPlite luminescence, 48 h; series mostly up to 57.5 µM. In a few lines:
as §1
In general terms: In ATP-based viability assays light output follows the ATP content of the culture.

Assay [5] deals with Tov-21-G. The description is as above. The following applies: Gynecologic cancer cell panel viability, ATPlite luminescence, 48 h; series mostly up to 57.5 µM. The method, boiled down:
as §1

The test system of assay [6] is Tov112D. The description is as above. The following applies: Gynecologic cancer cell panel viability, ATPlite luminescence, 48 h; series mostly up to 57.5 µM. The method, boiled down:
as §1

The nature of assay [7]: Drug repurposing screens with cells derived from glioblastoma tumor samples (AID 1345199). Also: nearly all actives have a fitted effect of over 40% in size. As to activity, negative = cell killing: % is scaled to controls: 0 for no effect and ±100 for the full control effect. The following applies: GBM patient neurospheres viability, ATP luminescence, 48 h. In a few lines: (§2)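 Primary testing used CD133+ neurospheres from four GBM patients, seven concentrations, 48 h exposure and ATP-based viability; confirmation added three slower-growing patient lines.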

Assay [8] has as its system OV90. Briefly: Primary qHTS to identify gynecologic anti-cancer compounds using libraries of approved drugs and bioactive compounds (AID 1345084). Also: nearly all actives have a fitted effect of over 55% in size. The following applies: Gynecologic cancer cell panel viability, ATPlite luminescence, 48 h; series mostly up to 57.5 µM. In a few lines:
as §1

Assay [9] deals with astro. Briefly: Drug repurposing screens with cells derived from glioblastoma tumor samples (AID 1345199). Also: nearly all actives have a fitted effect of over 40% in size. As to activity, negative = cell killing: % is scaled to controls: 0 for no effect and ±100 for the full control effect. The following applies: viability, ATP luminescence, 48 h; series mostly up to 45.9 µM. In a few lines:
as §2

Assay [10] in a line: qHTS assay to identify inhibitors of the type 1 interferon - major histocompatibility complex class I in skeletal muscle: Counter screen cell viability and HiBit confirmation (AID 1347412). Also: nearly all actives have a fitted effect of over 60% in size. The following applies: iHSKM muscle cells + IFN-b, HiBiT or CellTiter-Glo, 24 h; Potency: HiBiT; Viability, at 45.9 µM (top of the series). In a few lines:
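Luminescence read-out: Nano-Glo HiBiT lytic signal from C-terminally HiBiT-tagged HLA-B in CRISPR-edited human myoblasts, plus CellTiter Glo ATP as viability counter screen. IFN-beta 4.0 ng/ml; 24 hrs treatment at 37 C, 5% CO2.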

[11] abbreviates: at 45.9 µM (top of the series), tumour line B.
Setting [12] is: at 45.9 µM (top of the series), tumour line D.
The mark [13] stands for this setting: at 46.1 µM (top of the series), tumour line C.
Where [14] appears, read: at 46 µM (top of the series), tumour line A.
Setting [15] is: at 20 µM (top of the series), tumour line C.
[16] abbreviates: at 21.2 µM (top of the series), tumour line B.
Setting [17] is: at 21.2 µM (top of the series), tumour line D.
Potency is read from the fitted curve at half-maximal effect.

On to `CCN(CC)CCNC(=O)c1cc(Br)c(N)cc1OC`, for which the Potency entry in assay [1], in [2], in [3], in assay [4], in [5] and in assay [6] was “inactive” in each case. Further, the results for the activity, negative = cell killing in [7] (setting [11]), in assay [7] (setting [12]) and in [7] (setting [13]) were -11.2%, -11.8% and -28.9%, respectively. Moreover, the Potency in assay [7] (tumour line A) was 7.94 µM (active).
`O=C1C(O)=C(O)C(=O)C(O)=C1O`: the Potency result in [1], in assay [2], in [8], in [4], in assay [5] and in assay [9] was “inactive” each time. The activity, negative = cell killing is -1.83% in assay [7] (setting [11]), -8.56% in assay [7] (setting [12]), -7.89% in assay [7] (setting [14]) and 12.8% in [7] (setting [13]).
Take `Cc1ccc2c(Br)cc(Br)c(O)c2n1`: the Potency in assay [3] was 10 µM (active); in [4], 15.8 µM (active); in assay [5], 17.8 µM (active).
With `CN(C)CCOC(c1ccc(Cl)cc1)c1ccccn1` (configuration not stated), the Potency result in assay [2] and in assay [9] was “inactive” each time. Further, the activity, negative = cell killing in [7] (setting [11]) was -15.3%; in [7] (setting [12]), -15.7%; in assay [7] (setting [13]), 3.84%. For the same molecule, the Potency in assay [7] (tumour line A) was 15.8 µM (active).
As for `COc1cc(N)c(Cl)cc1C(=O)NC1CCN(Cc2ccccc2)CC1`, the Potency entry in [2], in assay [3], in [4], in [5], in assay [6] and in assay [9] was “inactive” each time. Moreover, the results for the activity, negative = cell killing in [7] (setting [15]), in assay [7] (setting [16]) and in assay [7] (setting [17]) were 12.2%, -4.38% and -20.9%, respectively. Further, the Potency in assay [7] (tumour line A) is 11.2 µM (active).
`C[C@H]1O[C@@H](O[C@H]2CC[C@@]3(C)[C@H](CC[C@@H]4[C@@H]3C[C@@H](O)[C@]3(C)[C@@H](C5=CC(=O)OC5)CC[C@]43O)C2)C[C@H](O)[C@@H]1O[C@H]1C[C@H](O)[C@H](O[C@H]2C[C@H](O)[C@H](O[C@@H]3O[C@H](CO)[C@@H](O)[C@H](O)[C@H]3O)[C@@H](C)O2)[C@@H](C)O1`: the Potency in assay [1] is 0.355 µM (active); in [8] it was 1.58 µM (active); in assay [3], 0.316 µM (active); in assay [4] it was 0.282 µM (active); in assay [5] it was 0.316 µM (active); in assay [6], 0.316 µM (active). The results for the Potency in assay [9] and in assay [10] were 0.316 µM (active) and 0.198 µM (active), respectively.
On to `Cc1ccc(O)c([C@H](CCN(C(C)C)C(C)C)c2ccccc2)c1`, for which the Potency entry in assay [1], in assay [3], in [4], in [5], in assay [6] and in [9] was “inactive” throughout. The activity, negative = cell killing in [7] (setting [11]) is -18%; in [7] (setting [13]) it was -1.49%. For the same molecule, the Potency in assay [7] (tumour line A) is 3.98 µM (active).
For `CCOC(=O)[C@H](CCc1ccccc1)N[C@@H](C)C(=O)N1[C@H](C(=O)O)C[C@H]2CCCC[C@@H]21`, the activity, negative = cell killing in assay [7] (setting [12]) was 2.82%; in assay [7] (setting [14]), -15.6%; in assay [7] (setting [13]) it was 1.22% and -4.13%. Besides, the Potency result in [9] was “inactive”.
In the case of `CNCCCCOc1ccccc1Cc1ccccc1`, the Potency result in assay [2], in assay [3], in assay [5] and in assay [6] was “inactive” throughout.
Consider `CN=C(N)NCCC[C@H](N)C(=O)O`, for which the activity, negative = cell killing was -4.01% and -7.28% and -14.2% in [7] (setting [11]); -19.7% and 0.377% and -12.4% in assay [7] (setting [12]); -28.1% in assay [7] (setting [14]); 8.15% and -7.9% and -1.89% in assay [7] (setting [13]). Further, the Potency entry in assay [9] is “inactive”.
Regarding `CCN1/C(=C/C=C/c2sc3ccccc3[n+]2CC)Sc2ccccc21`, the Potency is 2 µM (active) in assay [1]; 2.24 µM (active) in [8]; 1.41 µM (active) in assay [3]; 0.126 µM (active) in assay [4]; 0.891 µM (active) in assay [5]; 3.16 µM (active) in assay [6]. Further, in [9], the Potency is 11.2 µM (active).
As for `CC(=C(CCOC(=O)C(C)C)SSC(CCOC(=O)C(C)C)=C(C)N(C=O)Cc1cnc(C)nc1N)N(C=O)Cc1cnc(C)nc1N`, the Potency result in assay [2], in assay [8], in [3], in [4], in assay [5] and in [6] was “inactive” throughout. Moreover, the activity, negative = cell killing in [7] (setting [11]) is 1.68%; in assay [7] (setting [12]), 3.5%; in assay [7] (setting [13]), -16.1%.
Consider `CCC1Nc2cc(Cl)c(S(N)(=O)=O)cc2S(=O)(=O)N1` (configuration not stated), for which the Potency entry in [2], in assay [8], in assay [3], in assay [4], in assay [5] and in [6] was “inactive” throughout. In addition, the Potency result in [9] is “inactive”. In addition, the figures for the activity, negative = cell killing in assay [7] (setting [11]), in assay [7] (setting [12]) and in [7] (setting [13]) were -19.7%, 9.79% and -1.53%, respectively.
Turning to `CCCCNc1ccc(C(=O)OCCOCCOCCOCCOCCOCCOCCOCCOCCOC)cc1`, the Potency entry in assay [2], in assay [5], in assay [6] and in [9] was “inactive” each time. Further, the activity, negative = cell killing was 19.8% in [7] (setting [15]); -6.92% in [7] (setting [16]); -6.38% in assay [7] (setting [17]); -27% in [7] (at 21.3 µM (top of the series), tumour line A).
Take `NC(N)=NN=C(/C=C/c1ccc([N+](=O)[O-])o1)/C=C/c1ccc([N+](=O)[O-])o1`: the Potency in [8] is 15.8 µM (active); in assay [3], 7.08 µM (active); in assay [5], 12.6 µM (active); in assay [6], 17.8 µM (active).
As to `O=C(Nc1ncc([N+](=O)[O-])s1)c1cccs1`, the Potency entry in [2] and in assay [4] was “inactive” each time. Also, the Potency was 20 µM (active) in assay [8] and 15.8 µM (active) in assay [9].
For `CC[C@]12CCCN3CCc4c(n(c5ccccc45)C(=O)C1)[C@@H]32`, the Potency result in assay [2] and in [8] was “inactive” in each case. In addition, the Potency was 20 µM (active) in [3]; 28.2 µM (active) and 31.6 µM (active) in assay [6]; 6.31 µM (active) in [7] (tumour line A). The activity, negative = cell killing was -16.8% in assay [7] (setting [16]) and -29.4% in assay [7] (setting [17]).
For `O=c1[nH]c(=O)n([C@H]2C[C@H](O)[C@@H](CO)O2)cc1F`, the Potency result in assay [1] was “inactive”. The Potency was 7.94 µM (active) in [8], 7.94 µM (active) in assay [4], 1 µM (active) in assay [6] and 0.891 µM (active) in assay [7] (tumour line A). Besides, the activity, negative = cell killing in assay [7] (setting [13]) is -17.1%.
Regarding `O=C(CCCN1CC=C(n2c(=O)[nH]c3ccccc32)CC1)c1ccc(F)cc1`, the Potency entry in [1], in assay [2], in assay [5], in [6] and in assay [9] was “inactive” throughout. In addition, the activity, negative = cell killing in [7] (setting [11]) was -17.1%; in [7] (setting [12]) it was -15%; in [7] (setting [13]) it was -24.6%. Moreover, the Potency in assay [7] (tumour line A) is 10 µM (active).
`Nc1nc(Cl)nc2c1ncn2[C@@H]1O[C@H](CO)[C@@H](O)[C@@H]1F`: the Potency in assay [2] is 11.2 µM (active); in [8], 0.398 µM (active); in assay [3], 1.26 µM (active); in [6], 0.316 µM (active); in [9], 10 µM (active).
Regarding `CC(C)n1c(/C=C/[C@@H](O)C[C@@H](O)CC(=O)O)c(-c2ccc(F)cc2)c2ccccc21`, the Potency result in [1], in assay [4] and in [5] was “inactive” each time. For the same molecule, the Potency in assay [8] is 8.91 µM (active); in assay [7] (tumour line A), 11.2 µM (active). Besides, the activity, negative = cell killing is -35.6% in assay [7] (setting [11]), -90.6% in [7] (setting [12]) and -19.1% in [7] (setting [13]).
As to `CN1CCC[C@@H]1CCO[C@](C)(c1ccccc1)c1ccc(Cl)cc1`, the Potency is 20 µM (active) in [2], 11.2 µM (active) in assay [8] and 22.4 µM (active) in assay [4].
Take `CCCCCN=C(N)N/N=C/c1c[nH]c2ccc(OC)cc12`: the Potency in assay [6] was 35.5 µM (active). For the same molecule, the activity, negative = cell killing in [7] (setting [11]) is -10.3%; in [7] (setting [12]), 8.03%; in assay [7] (setting [13]) it was 9.98%. Moreover, in assay [9], the Potency result is “inactive”.
Consider `CCCCCCCCCCCCCC[N+](C)(C)Cc1ccccc1`, for which the Potency in [4] is 22.4 µM (active); in assay [5], 20 µM (active); in assay [6], 14.1 µM (active); in assay [9], 12.6 µM (active).
Regarding `CC[C@H](c1ccc(O)cc1)[C@@H](CC)c1ccc(O)cc1`, the Potency entry in assay [2], in [3], in [4], in [5] and in assay [6] was “inactive” throughout. Moreover, the results for the activity, negative = cell killing in assay [7] (setting [15]), in assay [7] (setting [16]) and in assay [7] (setting [17]) were -16.2%, 5.51% and -30%, respectively. Further, in assay [7] (tumour line A), the Potency is 14.1 µM (active).
